# Bioassay records (PubChem BioAssay)
# TIM10 inh = TIM10 yeast growth inhibition. 330,000 tested, 1.4% active. inhibition, % at 10 µM. S. cerevisiae TIM10 strain growth, BacTiter-Glo luminescence, 24 h. AID 463195;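 active = inhibition of 40% or more at the single tested concentration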;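 also: wild-type TIM10 isogenic control strain grown at permissive 25 °C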
# tim10-1 inh = inhibits growth of tim10-1 mutant yeast; S. cerevisiae tim10-1 ts strain growth, BacTiter-Glo, 24 h; AID 463190; inhibition, % at 20 µM; 330,000 tested, 2.2% active;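 active = inhibition of at least 40%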;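 also: mutant grown at 25 °C; 0% = DMSO wells with yeast and 100% = wells holding no yeast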
# SKKanGAS inh = inhibitors of SKKanGAS S. pyogenes growth in kanamycin (SK-promoter or general growth effect); inhibition, % at 7.5 µM; 300,000 tested, 1.3% active; BacTiter-Glo, 6 h;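 active = mean replicate score, as percent of positive control median, at least 50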;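 also: strain carries kanamycin resistance gene driven by streptokinase promoter and grows in 40 µg/ml kanamycin; loss of luminescence reflects streptokinase promoter inhibition or plain growth inhibition; 0% = median of DMSO wells and 100% = positive control at its reference dose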
# tim23-1 inh = growth inhibitors of tim23-1 mutant yeast | S. cerevisiae tim23-1 growth, BacTiter-Glo luminescence, 24 h | inhibition, % at 20 µM | 330,000 tested, 1.3% active;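 active = growth inhibition of the mutant yeast at or above 50%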;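 also: temperature-sensitive mutant grown at 25 °C; plate controls were DMSO-treated mutant yeast for no effect and medium wells lacking yeast for full effect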
# PfHsp90 yeast 2 = reduces growth (ATP signal) of yeast expressing P. falciparum Hsp90 | S. cerevisiae expressing PfHsp90, BacTiter-Glo ATP, 48 h; yeast lacking PDR1 and PDR3 efflux regulators | inhibition, % at 9.4 µM | 310,000 tested, 0.32% active | AID 504621;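 active = every replicate shows inhibition above about 80%, whatever the replicate mean, limit read from the data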;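 also: 0% = DMSO neutral controls and 100% = 20 µM radicicol positive controls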
# NALP3 yeast inh = inhibitors of NALP3 inflammasome in yeast; Yeast reconstituted NLRP3/ASC/caspase-1, beta-gal luminescence, 24 h; inhibition, % at 10 µM; 330,000 tested, 0.39% active;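 active = inhibition of 50% or more; inactive = inhibition below 50%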;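 also: plate controls were induced DMSO wells for no effect and uninduced yeast grown without galactose for full effect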
# The depositor's hits bear a star; / = no result given. In the library only some 4.6% were active in any assay of this set; here they are far more common.
SMILES,TIM10 inh,tim10-1 inh,SKKanGAS inh,tim23-1 inh,PfHsp90 yeast 2,NALP3 yeast inh
Cc1cc(C)nc(N(C#N)Cc2ccccc2)n1,-23,9,5,-7,-16,-5
O=C(NC(NC(=S)Nc1cccc(Cl)c1)C(Cl)(Cl)Cl)OCc1ccccc1 (centres undefined),11,0,122*,7,12,26
O=C(CSc1nc2c(cnn2-c2ccccc2)c(=O)[nH]1)N1N=C(c2cccs2)CC1c1ccc(F)cc1 (centres undefined),-51,0,51*,-6,-65,6
COc1cccc(OCc2cc(C(=O)N3CCC(c4ccncc4)CC3)no2)c1,13,34,-15,32,14,16
Cc1ccc(C)c(N=Nc2ccc(O)c3ncccc23)c1,7,33,92*,0,2,17
CCOc1ccc2nc(SCC(=O)NNC(=O)c3ccco3)c(C)cc2c1,9,10,-3,-2,8,1
COc1cc2nc(N(CCN(C)C)C(=O)c3ccc4ccccc4c3)sc2cc1OC,10,5,-9,22,-22,8
CSc1ccc(S(=O)(=O)NCC(=O)OCC(=O)N2CCCC2=O)cc1[N+](=O)[O-],-2,9,68*,17,-6,26
COc1cccc(-c2nnc(NC(=O)c3ccc(Cl)s3)o2)c1,3,12,96*,14,-11,14
CC(=O)NC(C)c1cc(F)c2cccnc2c1O (centres undefined),-13,0,/,-4,/,13
CCN1CCN(C(=O)c2ccc3c(c2)c(C)c(C)n3Cc2ccccc2)CC1,3,19,0,14,22,-4
CC1(C)CC(=O)C(CC(=O)NC2CCCc3ccccc32)C(=O)C1 (centres undefined),14,4,12,21,29,7
Cc1ccc(C(=O)CC(=O)COc2ccc(Cl)cc2)cc1,-8,20,64*,13,-11,14
Cc1ccc(Nc2nc3nonc3[nH]c2=O)cc1Cl,1,12,106*,18,3,20
CCOc1ccc(S(=O)(=O)NC(Cc2c[nH]c3ccccc23)C(=O)O)cc1 (centres undefined),9,17,5,-4,-17,15
CCCc1cc(=O)oc2cc(OCc3ccc(C(=O)O)cc3)ccc12,29,20,2,-47,109*,12
CCCCOP(=O)(c1ccc(N(C)C)cc1)C(O)c1ccc(OC)cc1 (centres undefined),7,20,-2,23,4,-7
O=C(Nc1nc(-c2cc(Cl)sc2Cl)cs1)c1cccs1,36,29,61*,29,3,38
CCOC(=O)c1cnc(-n2nc(C)cc2C)nc1NNc1nc(C)cc(C)n1,-16,21,80*,-1,-3,4
Cc1ccc2nc(N3C(=O)C(O)=C(C(=O)c4ccco4)C3c3cccs3)sc2c1 (centres undefined),10,5,52*,30,/,23
Cc1sc2ncnc(N3CCN(C(=O)c4ccco4)CC3)c2c1C,-3,14,1,10,-5,9
Cc1ccc(C)c(S(=O)(=O)N(C)c2ccc(OC(=O)C3CCN(C(=O)Nc4ccccc4)CC3)cc2)c1,/,/,/,/,1,/
C=CCOC(=O)C1=C(C)NC(SCC)=C(C#N)C1c1ccc(Cl)cc1 (centres undefined),17,38,76*,8,-23,15
COc1cc([N+](=O)[O-])cc(/C=N/NC(=O)c2cccnc2)c1O,-4,14,88*,-7,-32,1
CCOCCCNC1=C(Cl)C(=O)c2ccccc2C1=O,30,36,-5,45,107*,19
COC(=O)c1c(NC(=O)c2ccccc2)sc(C(=O)c2ccccc2)c1C,-19,-4,73*,-3,-12,2
COc1ccc(-c2nc(-c3ccc4c(c3)OCO4)[nH]c2-c2ccc(OC)cc2)cc1,24,17,55*,43,-20,10
C[C@]12c3[nH]c4ccc(Cl)cc4c3CCN1C(=O)[C@@H](CC(=O)NCCC1=CCCCC1)C[C@@H]2C(=O)N1CCOCC1,-6,9,/,27,-5,/
COc1ccccc1NC(=O)c1csc2c1CCCC2,12,14,-1,39,/,34
